Measurements taken from publication PMC5540273 (PLoS ONE, 2017).
Values joined by “and” are separate entries in the source; they are usually repeats but may differ in a detail not shown here. Identical values can stand only once. Like-named read-outs stand apart in the source and are kept apart here.

What was measured:
[1] = system: PIK3CD; conditions: concentration: 1 μM, replicates: in singlicate, n = 1
[2] = system: PIK3CG; conditions: concentration: 1 μM, replicates: in singlicate, n = 1
[3] = system: T1, PIK4CB; conditions: concentration: 1 μM, replicates: in singlicate, n = 1
T1 construct: gene PI4KB

[4] = system: PIKFYVE; conditions: concentration: 1 μM, replicates: in singlicate, n = 1
[5] = system: PIM1; conditions: concentration: 1 μM, replicates: in singlicate, n = 1
[6] = system: PIM2; conditions: concentration: 1 μM, replicates: in singlicate, n = 1
[7] = system: PIM3; conditions: concentration: 1 μM, replicates: in singlicate; n = 1
[8] = system: PIP5K1A; conditions: concentration: 1 μM, replicates: in singlicate; n = 1
[9] = system: PIP5K1C; conditions: concentration: 1 μM, replicates: in singlicate, n = 1
[10] = system: PIP5K2B; conditions: concentration: 1 μM, replicates: in singlicate; n = 1
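Note: KINOMEscan kinase panel screen.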

Compound | %Inh ([1]; 1 µM) | %Inh ([2]; 1 µM) | %Inh ([3]; 1 µM) | %Inh ([4]; 1 µM) | %Inh ([5]; 1 µM) | %Inh ([6]; 1 µM) | %Inh [7] | %Inh [8] | %Inh ([9]; 1 µM) | %Inh [10] | %Inh [1] | %Inh [2] | %Inh [3] | %Inh [4] | %Inh [5] | %Inh [6] | %Inh [9]
COc1ccc(-c2nc3n(c2-c2ccncc2)CCC3)cc1 [SKF-104493] | 5% and 25% | 11% and 1% | 0% and 10% | 11% and 0% | 0% and 50% | 2% and 0% | 0% | 27% | 25% and 5% | 0% | – | – | – | – | – | – | –
Cl.c1ccc(Cn2ncc3cc(Nc4ncnc5ccccc45)ccc32)cc1 [GW273749] | – | – | – | – | – | – | 1% | 0% | – | 10% | 0% | 3% | 0% | 0% | 0% | 0% | 11%
FC(F)(F)c1ccc(-c2cc(-c3c[nH]nc3-c3ccccn3)ccn2)cc1 [GW599550] | – | – | – | – | – | – | 51% | 18% | – | 17% | 0% | 1% | 0% | 22% | 19% | 0% | 74%
CN1c2ccc(-c3ccc(C(=O)NCCO)cc3)cc2-c2[nH]ncc2S1(=O)=O | – | – | – | – | – | – | 24% | 0% | – | 0% | 10% | 0% | 0% | 0% | 10% | 5% | 41%
Nc1nc(-c2ccccn2)c(-c2ccnc3ccccc23)s1 [GW548057] | – | – | – | – | – | – | 0% | 54% | – | 14% | 0% | 10% | 0% | 33% | 0% | 0% | 87%
O=C(NCCCN1CCCC1=O)c1cnc(NCc2cc(Cl)ccc2Cl)nc1NC1CCNCC1 | – | – | – | – | – | – | 4% | 0% | – | 0% | 0% | 7% | 0% | 30% | 0% | 0% | 12%
O=C(Nc1ccccc1F)NC1CCN(c2ccnc(Nc3ccc(F)cc3)n2)C1 (stereo not shown) [GSK1379722] | – | – | – | – | – | – | 0% | 0% | – | 14% | 0% | 0% | 100% | 0% | 0% | 0% | 45%
COc1ccc(-c2oc3ncnc(N)c3c2-c2ccc(OC)cc2)cc1 [SB-589132] | – | – | – | – | – | – | 0% | 48% | – | 11% | 4% | 10% | 10% | 23% | 0% | 0% | 54%
COc1ccc(Nc2nccc(N3CCC(NC(=O)Nc4ccc5c(c4)OCO5)C3)n2)cc1 (stereo not shown) [GSK1379745] | – | – | – | – | – | – | 0% | 11% | – | 40% | 5% | 0% | 14% | 14% | 9% | 0% | 51%
CSc1ccc(NC2=C(c3ccccc3Cl)C(=O)NC2=O)cc1 [SB-342411] | – | – | – | – | – | – | 0% | 0% | – | 0% | 0% | 0% | 0% | 0% | 0% | 0% | 33%
C[C@@H]1CCN(C(=O)CO)C[C@@H]1N(C)c1ncnc2[nH]ccc12 | – | – | – | – | – | – | 0% | 16% | – | 0% | 5% | 0% | 0% | 48% | 0% | 0% | 0%
O=C(Nc1n[nH]c2nc(-c3ccco3)c(Br)cc12)c1ccc(CN2CCCC2)cc1.O=C(O)[C@H](O)[C@@H](O)C(=O)O [SB-742352] | – | – | – | – | – | – | 0% | 0% | – | 0% | 0% | 5% | 40% | 0% | 0% | 0% | 0%
Fc1cccc(COc2ccc(Nc3ncnc4nn5ccccc5c34)cc2Cl)c1 [GW689066] | – | – | – | – | – | – | 0% | 40% | – | 7% | 0% | 0% | 0% | 0% | 0% | 0% | 43%
Cn1ccc2ncnc(Oc3ccc(NC(=O)Nc4cccnc4)c(Cl)c3)c21 | – | – | – | – | – | – | 0% | 0% | – | 35% | 8% | 7% | 0% | 0% | 1% | 0% | 1%
CC(C)N1CCC(n2cnc(-c3ccc(F)cc3)c2-c2ccnc(N)n2)CC1 [SB-223132] | – | – | – | – | – | – | 10% | 54% | – | 0% | 0% | 7% | 0% | 10% | 29% | 22% | 49%
CCn1c(-c2ccncc2)nc2cnccc21 [SB-735216] | – | – | – | – | – | – | 21% | 28% | – | 23% | 0% | 14% | 21% | 0% | 0% | 0% | 0%
CNc1nccc(-c2c(-c3ccc(F)cc3)ncn2CCCN2CCOCC2)n1 [SB-222516] | – | – | – | – | – | – | 81% | 6% | – | 0% | 0% | 0% | 20% | 0% | 0% | 0% | 17%

Compound | %Inh ([1]; 1 µM) | %Inh ([2]; 1 µM) | %Inh ([3]; 1 µM) | %Inh ([4]; 1 µM) | %Inh ([5]; 1 µM) | %Inh ([6]; 1 µM) | %Inh [7] | %Inh [8] | %Inh ([9]; 1 µM) | %Inh [10] | %Inh [1] | %Inh [2] | %Inh [3] | %Inh [4] | %Inh [5] | %Inh [6] | %Inh [9]
FC(F)(F)c1cc(Nc2nccc(-c3c(-c4ccc(Cl)cc4)nn4ncccc34)n2)ccc1Cl [GW829351] | – | – | – | – | – | – | 0% | 10% | – | 0% | 0% | 0% | 0% | 16% | 0% | 0% | 0%
O=c1cc(N2CCOCC2)nc2n(Cc3cccc(Cl)c3)ccn12 [GSK2296823] | – | – | – | – | – | – | 0% | 0% | – | 11% | 68% | 0% | 2% | 0% | 0% | 0% | 8%
CNc1nccc(-c2c(-c3ccc(F)cc3)ncn2C2CCN(C)CC2)n1 [SB-222903] | – | – | – | – | – | – | 0% | 36% | – | 0% | 0% | 0% | 0% | 9% | 1% | 0% | 0%
Cl.Cn1ccc(-c2cccc(Nc3ccnc4cc(-c5nccs5)ccc34)c2)n1 [GW525701] | – | – | – | – | – | – | 0% | 48% | – | 14% | 0% | 0% | 0% | 30% | 12% | 0% | 36%
Cc1ccc(O)cc1Nc1cc(C(F)(F)F)nc2ccc(-c3ccncc3)cc12 [GW630823] | – | – | – | – | – | – | 11% | 0% | – | 0% | 0% | 0% | 0% | 0% | 4% | 3% | 0%
Fc1cccc(COc2ccc(Nc3ncnc4cc[nH]c34)cc2Cl)c1 | – | – | – | – | – | – | 34% | 0% | – | 16% | 17% | 9% | 12% | 0% | 26% | 13% | 0%
Cc1ccc(C)c(NC(=O)NCCNc2ccnc(Nc3ccc(F)cc3)n2)c1 [GSK1379878] | – | – | – | – | – | – | 0% | 41% | – | 15% | 0% | 0% | 0% | 0% | 0% | 0% | 48%
CCC(CC)(CC)n1cnc2c(N)ncnc21 [SKF-97620] | – | – | – | – | – | – | 5% | 30% | – | 0% | 22% | 5% | 40% | 33% | 0% | 6% | 9%
Fc1ccc(Nc2nccc(-c3c(-c4ccc(Cl)cc4)nn4ncccc34)n2)cc1F [GW829058] | – | – | – | – | – | – | 24% | 13% | – | 14% | 54% | 18% | 32% | 20% | 31% | 11% | 54%
COC(=O)c1c(-c2ccccc2)c2cc(Cl)ccc2c(=O)n1Cc1ccc(S(C)(=O)=O)cc1 | – | – | – | – | – | – | 2% | 16% | – | 49% | 34% | 25% | 46% | 0% | 1% | 16% | 0%
CN1CCC(n2cnc(-c3ccc(F)cc3)c2-c2ccnc(NC3CCNCC3)n2)CC1 [SB-229482] | – | – | – | – | – | – | 2% | 0% | – | 0% | 0% | 34% | 31% | 40% | 1% | 0% | 0%
Nc1nccc2scc(-c3ccc4c(c3)CCN4C(=O)Cc3cc(F)ccc3F)c12 [GSK2587663] | – | – | – | – | – | – | 0% | 0% | – | 13% | 0% | 0% | 0% | 0% | 0% | 0% | 49%
CC(C)(C)OC(=O)NC1CCCN(c2cc(-c3ccc4c(N)n[nH]c4c3)nc(N)n2)C1 (stereo not shown) [GSK2286096] | – | – | – | – | – | – | 5% | 0% | – | 19% | 0% | 19% | 1% | 0% | 9% | 0% | 7%
Cn1cc(-c2ccc3c(c2)CCN3C(=O)Cc2cccc(C(F)(F)F)c2)c2c(N)ncnc21 [GSK2606414] | – | – | – | – | – | – | 0% | 0% | – | 0% | 0% | 0% | 6% | 0% | 0% | 0% | 0%
NC(=O)c1sc(-n2cnc3ccccc32)cc1OCc1ccccc1F [GSK1024306] | – | – | – | – | – | – | 0% | 0% | – | 0% | 39% | 0% | 0% | 20% | 21% | 0% | 53%
O=C(Nc1ccccc1)Nc1ccc(Oc2ccc3nccn3n2)cc1 | – | – | – | – | – | – | 0% | 4% | – | 7% | 0% | 0% | 0% | 5% | 0% | 6% | 25%
Cl.Cl.c1ccc(-c2cc3ccncc3cc2OC2CCNCC2)cc1 [GSK1122999] | – | – | – | – | – | – | 39% | 0% | – | 10% | 30% | 3% | 0% | 0% | 25% | 0% | 25%
